Here are results for 5 compounds from ChEMBL document CHEMBL3988442, “University of Dundee, Small-Polar-MMV Screening Library” (2021).

For some assays here: Results with a measured potency or affinity are listed apart.

Common to all, as to parameters: scale not given: direction of the effect not stated beside the values
Experiment [1] has as its target Protein translocase subunit SecA (Escherichia coli (strain K12)) (UniProt P10408). Put plainly: Assay to Identify E. coli SecA ATPase Inhibitors. The experiment is classed as functional. The conditions noted are these: 30 µM.
For experiment [2], the target named is T1, Ubiquitin-activating enzyme e1, putative (Leishmania donovani (strain BPK282A1)) (UniProt E9BSI1).
T1 sequence (whole entry): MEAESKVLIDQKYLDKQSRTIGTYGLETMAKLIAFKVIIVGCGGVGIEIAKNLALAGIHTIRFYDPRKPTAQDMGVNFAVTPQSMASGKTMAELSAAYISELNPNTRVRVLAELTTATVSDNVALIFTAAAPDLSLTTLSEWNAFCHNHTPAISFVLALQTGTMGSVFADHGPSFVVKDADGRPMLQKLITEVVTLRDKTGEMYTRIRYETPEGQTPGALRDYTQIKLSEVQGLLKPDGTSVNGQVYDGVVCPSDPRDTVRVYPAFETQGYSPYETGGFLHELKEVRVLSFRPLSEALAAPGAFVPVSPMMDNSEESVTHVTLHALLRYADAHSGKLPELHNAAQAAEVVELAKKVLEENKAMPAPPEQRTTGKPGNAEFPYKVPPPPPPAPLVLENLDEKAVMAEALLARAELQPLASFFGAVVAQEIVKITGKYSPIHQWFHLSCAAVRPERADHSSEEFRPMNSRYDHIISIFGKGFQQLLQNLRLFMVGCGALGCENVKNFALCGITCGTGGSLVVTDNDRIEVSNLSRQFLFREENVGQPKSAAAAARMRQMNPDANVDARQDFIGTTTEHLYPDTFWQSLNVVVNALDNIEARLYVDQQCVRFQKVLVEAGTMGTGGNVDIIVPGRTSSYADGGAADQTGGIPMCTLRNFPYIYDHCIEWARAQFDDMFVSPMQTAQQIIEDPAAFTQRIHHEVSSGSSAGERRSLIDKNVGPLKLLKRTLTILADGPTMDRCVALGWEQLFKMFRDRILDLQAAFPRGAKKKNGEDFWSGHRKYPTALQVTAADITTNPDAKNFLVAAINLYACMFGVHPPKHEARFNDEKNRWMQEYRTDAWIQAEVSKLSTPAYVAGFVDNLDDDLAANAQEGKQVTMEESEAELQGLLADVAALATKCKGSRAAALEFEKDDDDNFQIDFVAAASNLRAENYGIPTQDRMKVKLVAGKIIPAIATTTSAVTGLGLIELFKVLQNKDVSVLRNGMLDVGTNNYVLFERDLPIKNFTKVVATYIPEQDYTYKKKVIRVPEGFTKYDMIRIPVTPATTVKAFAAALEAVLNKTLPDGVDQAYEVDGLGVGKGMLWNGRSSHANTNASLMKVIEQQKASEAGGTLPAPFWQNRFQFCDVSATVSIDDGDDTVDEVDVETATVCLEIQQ
Kind of experiment: Leishmania donovani Ubiquitin Activating Enzyme (LdE1). The conditions noted are these: 30 µM. The experiment is classed as functional.

The target in experiment [3] is T2, Aspartate--tRNA(Asp/Asn) ligase (Mycobacterium tuberculosis (strain ATCC 25618 / H37Rv)) (UniProt P9WFW3). Also: in the data most compounds retested in dose-response had high values.
T2 sequence (whole entry): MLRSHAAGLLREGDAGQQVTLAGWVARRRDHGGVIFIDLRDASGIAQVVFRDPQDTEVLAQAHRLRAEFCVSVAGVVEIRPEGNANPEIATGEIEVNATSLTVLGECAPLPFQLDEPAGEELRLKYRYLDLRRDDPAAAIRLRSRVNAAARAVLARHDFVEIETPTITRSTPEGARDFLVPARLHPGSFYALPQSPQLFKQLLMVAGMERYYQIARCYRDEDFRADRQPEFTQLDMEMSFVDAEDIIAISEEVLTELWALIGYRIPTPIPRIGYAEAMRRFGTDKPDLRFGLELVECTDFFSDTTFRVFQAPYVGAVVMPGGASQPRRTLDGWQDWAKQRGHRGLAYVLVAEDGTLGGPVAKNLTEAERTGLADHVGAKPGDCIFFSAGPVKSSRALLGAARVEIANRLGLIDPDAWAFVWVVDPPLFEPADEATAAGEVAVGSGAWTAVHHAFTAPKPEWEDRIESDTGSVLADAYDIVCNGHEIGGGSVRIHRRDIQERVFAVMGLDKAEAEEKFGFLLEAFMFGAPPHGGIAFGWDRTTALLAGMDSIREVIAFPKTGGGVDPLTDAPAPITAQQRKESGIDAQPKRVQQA
Put plainly: Assay for Asp RNA synthetase-1 from Mycobacterium tuberculosis. The format is functional. The conditions noted are these: 30 µM.

Experiment [4] concerns the target AMP-activated protein kinase, AMPK (Homo sapiens) (UniProt P54646+O43741+P54619+Q9UGJ0+Q9Y478+Q13131+Q9UGI9). Kind of experiment: AMP-dependent Kinase enzyme assay. An in vitro enzyme assay that detects ADP turnover that is directly proportional to AMPK activity. This uses naive AMPK that is activated during the assay with MK-8722. The format is functional. Particulars: 30 µM.

Experiment [5] deals with Sialic acid-binding Ig-like lectin 9 (Homo sapiens) (UniProt Q9Y336). Put plainly: Hs-Siglec9 ALPHAscreen SOP 20170721. The conditions noted are these: 10 µM.
Sequence of Sialic acid-binding Ig-like lectin 9 (Homo sapiens) (Q9Y336 whole entry): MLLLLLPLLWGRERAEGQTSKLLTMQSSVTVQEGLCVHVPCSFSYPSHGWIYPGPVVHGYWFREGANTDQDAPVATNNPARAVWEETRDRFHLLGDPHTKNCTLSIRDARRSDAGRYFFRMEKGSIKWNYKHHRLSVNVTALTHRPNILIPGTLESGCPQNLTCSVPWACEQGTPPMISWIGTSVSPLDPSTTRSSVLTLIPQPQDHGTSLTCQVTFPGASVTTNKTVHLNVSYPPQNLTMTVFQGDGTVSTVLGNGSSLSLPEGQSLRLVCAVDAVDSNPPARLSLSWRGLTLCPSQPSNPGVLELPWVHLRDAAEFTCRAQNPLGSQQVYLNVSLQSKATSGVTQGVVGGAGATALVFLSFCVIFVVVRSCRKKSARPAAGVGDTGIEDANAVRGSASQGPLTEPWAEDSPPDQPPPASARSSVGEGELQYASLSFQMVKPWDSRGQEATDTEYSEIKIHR
In the next experiment the test system is Trypanosoma cruzi. Put plainly: Trypanosoma cruzi phosphomannomutase and mannose-1-phosphate guanylyltransferase assay. The format is functional. Particulars: 10 µM.
Experiment [6] addresses T3, Arginase-2, mitochondrial (Homo sapiens) (UniProt P78540).
T3 sequence (whole entry): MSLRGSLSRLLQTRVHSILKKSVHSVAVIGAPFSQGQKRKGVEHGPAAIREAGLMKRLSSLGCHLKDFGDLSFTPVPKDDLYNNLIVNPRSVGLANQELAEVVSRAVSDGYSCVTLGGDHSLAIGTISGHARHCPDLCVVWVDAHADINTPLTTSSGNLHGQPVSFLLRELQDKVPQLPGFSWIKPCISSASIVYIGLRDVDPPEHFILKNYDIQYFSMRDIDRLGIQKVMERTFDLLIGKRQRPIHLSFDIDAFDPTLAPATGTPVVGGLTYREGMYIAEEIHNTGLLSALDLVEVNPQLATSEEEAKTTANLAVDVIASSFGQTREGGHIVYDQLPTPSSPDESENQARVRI
Kind of experiment: in vitro enzyme assay to detect the production of urea directly proportional to the activity of Arginase II. Also: in the data most compounds retested in dose-response had high values. The experiment is classed as functional. Particulars: 33.3 µM.

The target of experiment [7] is T4, Proteasome subunit beta (Trypanosoma cruzi) (UniProt O96673).
T4 sequence (whole entry): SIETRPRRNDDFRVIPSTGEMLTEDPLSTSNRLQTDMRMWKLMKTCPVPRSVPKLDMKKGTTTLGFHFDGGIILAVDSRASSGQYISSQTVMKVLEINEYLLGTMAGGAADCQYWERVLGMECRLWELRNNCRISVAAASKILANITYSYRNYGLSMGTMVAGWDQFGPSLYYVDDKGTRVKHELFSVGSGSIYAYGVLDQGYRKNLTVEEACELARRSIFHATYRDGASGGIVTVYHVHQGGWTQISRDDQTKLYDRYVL
Put plainly: Trypanosoma cruzi proteasome chymotrypsin-like activity (TcProtChymo) assay. Also: in the data most compounds retested in dose-response had high values. The experiment is classed as functional. The conditions noted are these: 9.37 µM.

The next experiment is filed under the species Homo sapiens. Put plainly: To identify inhibition of the IFN signalling (Jak-Stat) pathway via expression of an eGFP reporter gene under the control of an IFN-stimulated response element (ISRE) containing MxA promoter. The experiment is classed as functional. The conditions noted are these: 30 µM.
The target of experiment [8] is Shiga toxin 2 (Escherichia coli O157:H7) (UniProt P09385+P09386). Kind of experiment: E. coli 0.157:H7 Shiga Toxin SOP - stx2 screening assay. The format is functional. Particulars: 30 µM.
Experiment [9] deals with T5, Tyrosyl-tRNA synthetase, putative (Trypanosoma cruzi (strain CL Brener)) (UniProt Q4DSP6).
T5 sequence (whole entry): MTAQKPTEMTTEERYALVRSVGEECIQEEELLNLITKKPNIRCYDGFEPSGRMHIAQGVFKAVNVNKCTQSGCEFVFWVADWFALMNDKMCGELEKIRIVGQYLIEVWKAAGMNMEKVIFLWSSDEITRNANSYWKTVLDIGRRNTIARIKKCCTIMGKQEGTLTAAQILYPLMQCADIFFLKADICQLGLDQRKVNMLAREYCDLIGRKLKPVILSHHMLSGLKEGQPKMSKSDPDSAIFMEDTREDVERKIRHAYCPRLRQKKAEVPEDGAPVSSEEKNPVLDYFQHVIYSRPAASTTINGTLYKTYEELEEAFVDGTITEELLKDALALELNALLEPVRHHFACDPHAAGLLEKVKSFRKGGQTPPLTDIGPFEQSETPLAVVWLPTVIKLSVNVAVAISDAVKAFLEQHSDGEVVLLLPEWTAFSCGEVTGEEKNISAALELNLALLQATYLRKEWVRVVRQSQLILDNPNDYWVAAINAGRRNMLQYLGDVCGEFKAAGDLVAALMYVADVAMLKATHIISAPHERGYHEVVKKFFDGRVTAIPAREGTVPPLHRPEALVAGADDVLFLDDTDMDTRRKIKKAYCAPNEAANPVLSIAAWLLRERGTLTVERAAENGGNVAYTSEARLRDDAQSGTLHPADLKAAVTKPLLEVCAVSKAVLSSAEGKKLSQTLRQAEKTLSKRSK
Kind of experiment: Trypanosoma cruzi tyrosyl tRNA synthetase (TcYRS) _High Tyrosine SOP. Also: in the data most compounds retested in dose-response had high values. The experiment is classed as functional. Particulars: 30 µM.

Experiment [10] deals with T5, Tyrosyl-tRNA synthetase, putative (Trypanosoma cruzi (strain CL Brener)). Put plainly: Trypanosoma cruzi tyrosyl tRNA synthetase (TcYRS) SOP. The experiment is classed as functional. Particulars: 30 µM.
In experiment [11] the target is Chromo domain-containing protein 1 (Saccharomyces cerevisiae (strain ATCC 204508 / S288c) (Baker's yeast)) (UniProt P32657). Kind of experiment: ScCHD-1 Enzyme Inhibition Assay. Also: in the data most compounds retested in dose-response had high values. The experiment is classed as functional. Particulars: 30 µM.
Sequence of Chromo domain-containing protein 1 (Saccharomyces cerevisiae (strain ATCC 204508 / S288c) (Baker's yeast)) (P32657 whole entry, the tested form may be a part): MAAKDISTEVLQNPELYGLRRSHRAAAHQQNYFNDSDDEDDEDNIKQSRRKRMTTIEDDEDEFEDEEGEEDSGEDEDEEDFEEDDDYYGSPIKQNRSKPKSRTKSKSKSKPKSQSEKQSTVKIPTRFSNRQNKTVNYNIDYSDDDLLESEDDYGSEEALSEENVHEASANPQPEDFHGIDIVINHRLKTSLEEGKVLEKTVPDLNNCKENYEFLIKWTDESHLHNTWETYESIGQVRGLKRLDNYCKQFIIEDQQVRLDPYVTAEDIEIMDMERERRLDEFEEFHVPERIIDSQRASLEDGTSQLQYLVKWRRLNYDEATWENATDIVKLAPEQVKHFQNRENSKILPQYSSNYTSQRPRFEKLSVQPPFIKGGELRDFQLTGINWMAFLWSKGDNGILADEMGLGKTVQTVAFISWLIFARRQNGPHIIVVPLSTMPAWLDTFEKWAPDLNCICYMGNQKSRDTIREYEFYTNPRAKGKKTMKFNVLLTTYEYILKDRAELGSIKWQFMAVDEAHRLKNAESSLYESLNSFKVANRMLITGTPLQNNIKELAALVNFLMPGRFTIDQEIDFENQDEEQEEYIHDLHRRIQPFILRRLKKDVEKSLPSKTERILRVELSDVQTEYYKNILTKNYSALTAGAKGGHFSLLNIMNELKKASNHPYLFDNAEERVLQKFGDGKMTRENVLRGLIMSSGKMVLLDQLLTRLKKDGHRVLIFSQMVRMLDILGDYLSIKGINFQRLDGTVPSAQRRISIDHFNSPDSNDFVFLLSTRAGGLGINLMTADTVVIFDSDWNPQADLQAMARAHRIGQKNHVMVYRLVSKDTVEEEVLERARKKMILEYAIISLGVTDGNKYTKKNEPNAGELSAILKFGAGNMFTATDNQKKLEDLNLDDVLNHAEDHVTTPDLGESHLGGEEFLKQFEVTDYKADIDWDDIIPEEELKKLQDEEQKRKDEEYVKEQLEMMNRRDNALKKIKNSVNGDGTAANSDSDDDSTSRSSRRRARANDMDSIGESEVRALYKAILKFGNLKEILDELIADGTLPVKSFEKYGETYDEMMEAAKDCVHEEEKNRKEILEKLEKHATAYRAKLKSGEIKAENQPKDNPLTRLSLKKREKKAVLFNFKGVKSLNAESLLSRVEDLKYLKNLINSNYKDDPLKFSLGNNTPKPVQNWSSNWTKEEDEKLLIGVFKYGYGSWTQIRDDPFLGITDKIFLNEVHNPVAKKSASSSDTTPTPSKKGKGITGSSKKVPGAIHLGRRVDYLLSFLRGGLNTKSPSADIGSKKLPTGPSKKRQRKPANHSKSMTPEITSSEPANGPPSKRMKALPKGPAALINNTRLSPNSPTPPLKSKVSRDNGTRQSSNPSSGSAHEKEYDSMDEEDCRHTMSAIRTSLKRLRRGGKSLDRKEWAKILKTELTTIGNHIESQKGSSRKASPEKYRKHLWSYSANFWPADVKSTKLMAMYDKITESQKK

Sequence of Protein translocase subunit SecA (Escherichia coli (strain K12)) (P10408 whole entry): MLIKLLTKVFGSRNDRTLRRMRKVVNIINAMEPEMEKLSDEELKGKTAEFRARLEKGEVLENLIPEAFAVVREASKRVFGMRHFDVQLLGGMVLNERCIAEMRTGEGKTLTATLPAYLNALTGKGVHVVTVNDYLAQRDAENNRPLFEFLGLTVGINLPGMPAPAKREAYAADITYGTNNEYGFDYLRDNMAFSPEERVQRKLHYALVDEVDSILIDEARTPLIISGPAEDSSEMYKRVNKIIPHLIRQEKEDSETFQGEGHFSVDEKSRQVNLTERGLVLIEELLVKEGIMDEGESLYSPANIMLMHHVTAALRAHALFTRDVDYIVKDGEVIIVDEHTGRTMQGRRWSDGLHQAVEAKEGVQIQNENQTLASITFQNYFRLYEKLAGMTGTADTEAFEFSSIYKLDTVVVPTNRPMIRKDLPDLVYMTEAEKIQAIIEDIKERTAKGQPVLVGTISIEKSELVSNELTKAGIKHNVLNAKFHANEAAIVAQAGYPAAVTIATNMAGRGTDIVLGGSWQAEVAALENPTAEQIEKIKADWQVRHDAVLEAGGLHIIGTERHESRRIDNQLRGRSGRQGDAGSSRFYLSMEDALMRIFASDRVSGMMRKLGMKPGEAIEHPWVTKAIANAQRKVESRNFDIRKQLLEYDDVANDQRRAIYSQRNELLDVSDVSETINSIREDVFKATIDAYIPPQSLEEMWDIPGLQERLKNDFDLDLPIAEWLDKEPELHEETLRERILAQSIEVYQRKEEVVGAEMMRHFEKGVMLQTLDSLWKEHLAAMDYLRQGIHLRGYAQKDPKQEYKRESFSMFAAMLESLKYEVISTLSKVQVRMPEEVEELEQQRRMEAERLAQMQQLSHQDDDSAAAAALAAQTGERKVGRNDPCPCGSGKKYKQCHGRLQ

On to `COc1cc(CNCC(O)c2ccc(C)cc2)cc2c1OCCO2` (stereo not given), for which the Percent Effect in experiment [1] is -5.58%; in [2] it was 24.3%; in [3], -2.36%; in experiment [4], 11%; in [5] it was 14.6%; with Trypanosoma cruzi, 2.32%. Further, the Percent Effect in experiment [6] is -3.88%; in [7], 16.3%; in the experiment filed under Homo sapiens, 8.18%; in experiment [8] it was -34.2%; in [9], 6.93%; in [10], 18.3%. Further, the Percent Effect in experiment [11] was -6.66%.

For the compound `Cc1cccc(CN2CC[C@@H]3[C@@H]2CCN3C(=O)c2cnoc2C)n1`, the Percent Effect in [1] is -3.21%; in experiment [2], 10.8%; in [3] it was -2.46%; in experiment [4], -5.71%; in experiment [5], -1.95%; in the experiment with Trypanosoma cruzi it was 5.27%. The Percent Effect turned out to be 34.2% in experiment [6]; 10.7% in experiment [7]; 7.71% in the experiment filed under Homo sapiens; 5.3% in [8]; 3.96% in [9]; 15.8% in [10]. Also, the Percent Effect in experiment [11] was -1.59%.

For the compound `Cc1ccc(CC(=O)N2CCN(CC(O)c3ccccc3)CC2)cn1` (stereo not given), the Percent Effect in [1] is 1.4%; in [2], 5.26%; in experiment [3], 1.83%; in experiment [4], -2.25%; in experiment [5] it was 3.56%; with Trypanosoma cruzi, 5.83%. For the same compound, the Percent Effect in [6] was 5.75%; in experiment [7] it was 1.5%; in the experiment listed under Homo sapiens, -4.04%; in [8], 2.79%; in [9] it was 5.39%; in experiment [10], 17.1%. Moreover, the Percent Effect in experiment [11] was -5.71%.

Take `Cc1cccc(CO[C@@H]2CC[C@H]3[C@H]2OCCN3Cc2ccsc2)n1`: the Percent Effect in experiment [1] is -6.22%; in experiment [2], 21.3%; in experiment [3] it was 0.204%; in [4], -3.76%; in experiment [5], 1.99%; with Trypanosoma cruzi it was 4.44%. Moreover, the Percent Effect in experiment [6] was -38.9%; in [7] it was 13.3%; in the experiment listed under Homo sapiens, 20.3%; in experiment [8], -20.4%; in experiment [9], 3.12%; in experiment [10] it was 15%. Moreover, the Percent Effect in [11] was -6.6%.

`Cc1ccccc1CC(=O)N1CCN(C2CCOC2=O)CC1` (stereo not given): the Percent Effect is -3.96% in [1]; 13.5% in experiment [2]; -0.136% in experiment [3]; -7.8% in [4]; 2.56% in experiment [5]; -5.75% with Trypanosoma cruzi. Further, the Percent Effect in [6] is -2.81%; in [7], 7.03%; in the experiment listed under Homo sapiens, 11.9%; in experiment [8], 23.2%; in experiment [9], 10.3%; in [10] it was 16.1%. In addition, in experiment [11], the Percent Effect was -7.37%.
